Measurements from PubChem BioAssay (NCI).
This is part of a sample that, as a whole, favours compounds with a hit. Of some 79,000 tested, about 15% had one in any assay. Active and inactive are the calls of the source. Cut-off read from the data, not from the text of the source: active = growth inhibition above about 70%; inactive = the rest.

Tests used:
[1] = NCI Yeast Anticancer Drug Screen. Data for the rad52 strain (AID 147);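 note: 0% = growth of vehicle-treated control cultures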; details: S. cerevisiae rad52 mutant growth inhibition, active compounds read high
Method in brief: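 Screen used a yeast mutant impaired in DNA repair. After compound exposure, growth was measured. Values reflect inhibition compared with vehicle-treated cells.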

[2] = NCI Yeast Anticancer Drug Screen. Data for the wt1 strain (AID 149);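 note: 0% = growth of vehicle-treated wt1 cultures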; details: S. cerevisiae wt1 strain (SPY 50644) growth inhibition, active compounds read high
Method in brief: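 wt1 strain grown with compound or vehicle; inhibition taken from the growth difference.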

[3] = NCI Yeast Anticancer Drug Screen. Data for the rad50EPP+ strain (AID 151);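 note: 0% = growth of vehicle-treated control cultures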; details: S. cerevisiae rad50 mutant strain, active compounds read high
Method in brief: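 Exposing the rad50EPP+ strain to each compound, growth was compared with vehicle-only cultures to give inhibition.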

[4] = NCI Yeast Anticancer Drug Screen. Data for the mgt1 strain (AID 153); details: S. cerevisiae mgt1 mutant growth inhibition, active compounds read high
Method in brief: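 Genetically defined yeast (mgt1) treated with compound; inhibition of growth expressed against vehicle-treated controls.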

[5] = NCI Yeast Anticancer Drug Screen. Data for the rad50 strain (AID 155);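 note: 0% = growth of vehicle-only cultures of the same strain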; details: S. cerevisiae rad50 strain growth inhibition, active compounds read high
Method in brief: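 DNA repair mutant yeast, compound exposure, growth read-out; inhibition is taken relative to vehicle.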

[6] = NCI Yeast Anticancer Drug Screen. Data for the mec2-1 strain (AID 157); details: S. cerevisiae mec2-1 strain, active compounds read high
Method in brief: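 Readout is yeast growth inhibition, normalised to vehicle-treated controls, in the mec2-1 strain exposed to compound.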

[7] = NCI Yeast Anticancer Drug Screen. Data for the sgs1 mgt1 strain (AID 161);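 note: 0% = growth of cultures given vehicle only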; details: S. cerevisiae sgs1 mgt1 strain, active compounds read high
Method in brief: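 Percent growth inhibition was derived by comparing compound-exposed mutant yeast with vehicle-exposed cultures. The strain carries alterations in DNA damage repair.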

[8] = NCI Yeast Anticancer Drug Screen. Data for the CLN2oe strain (AID 163);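 note: 0% = growth of vehicle-only control cultures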; details: S. cerevisiae CLN2oe strain, active compounds read high
Method in brief: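 Values reflect how much compound exposure reduced yeast growth, referenced to vehicle-exposed cells. Assay organism is a strain with a defined genetic change affecting cell-cycle control.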

[9] = NCI Yeast Anticancer Drug Screen. Data for the cln2 rad14 strain (AID 165);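 note: 0% = growth equal to vehicle treated cultures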; details: S. cerevisiae cln2 rad14 strain, active compounds read high
Method in brief: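 Relative to vehicle controls, growth inhibition of compound-treated cln2 rad14 yeast was recorded.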

[10] = NCI Yeast Anticancer Drug Screen. Data for the bub3 strain (AID 167); details: S. cerevisiae bub3 mutant strain, active compounds read high
Method in brief: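 In this screen, a yeast mutant lacking normal mitotic checkpoint function is challenged with compound. Relative growth versus vehicle gives the inhibition value.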

[11] = NCI Yeast Anticancer Drug Screen. Data for the wt2 strain (AID 169);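 note: 0% = growth of vehicle-treated yeast cultures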; details: S. cerevisiae wt2 strain growth inhibition, active compounds read high
Method in brief: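 Values express reduction in yeast growth under compound treatment, referenced to vehicle-treated cells.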

[12] = NCI Yeast Anticancer Drug Screen. Data for the mlh1 strain (AID 171);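 note: 0% = growth of vehicle-treated control cultures of the same strain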; details: S. cerevisiae mlh1 strain growth inhibition, active compounds read high
Method in brief: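 Steps: expose the defined-mutant yeast strain to compound; expose a parallel culture to vehicle; measure growth; express compound effect as inhibition relative to the vehicle culture.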

[13] = NCI Yeast Anticancer Drug Screen. Data for the mlh1 rad18 strain (AID 175); details: S. cerevisiae mlh1 rad18 strain growth inhibition, active compounds read high
Method in brief: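 Test agents were incubated with a yeast strain of defined genotype (DNA damage repair defect). Inhibition of growth was derived by comparison with vehicle-exposed cultures.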

[14] = NCI Yeast Anticancer Drug Screen. Data for the rad18 strain (AID 177); details: S. cerevisiae rad18 mutant growth inhibition, active compounds read high
Method in brief: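 A genetically defined yeast mutant impaired in DNA damage repair was treated with test compounds, then its growth was measured against cultures receiving vehicle alone.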

[15] = NCI Yeast Anticancer Drug Screen. Data for the rad14 strain (AID 159);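 note: 0% = growth of vehicle-treated control cultures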; details: S. cerevisiae rad14 strain growth inhibition, active compounds read high
Method in brief: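 DNA repair-defective yeast, compound-exposed; % growth inhibition derived by comparison with vehicle-treated controls.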

[16] = NCI Yeast Anticancer Drug Screen. Data for the sgs1 strain (AID 173);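 note: 0% = growth of vehicle-only control cultures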; details: S. cerevisiae sgs1 mutant, active compounds read high
Method in brief: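 Treat defined-mutant yeast with compound; measure growth; calculate inhibition relative to vehicle-treated cells.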

[17] = at 5.0 µM (retest, dose inferred, filed as 0.5)
[18] = at 50.0 µM (retest, dose inferred, filed as 5.0)

Measured: growth inhibition

O=C1C(Cl)=C(Cl)C(Cl)(Cl)C(Cl)C1(Cl)Cl (stereo not drawn)
active: [1]; at 11.0 µM 71% | [1]; at 33.0 µM 99% | [1]; at 100.0 µM 99% | [2]; at 33.0 µM 94% | [2]; at 100.0 µM 99% | [3]; at 33.0 µM 90% | [3]; at 100.0 µM 99% | [4]; at 33.0 µM 99% | [4]; at 100.0 µM 99% | [5]; at 33.0 µM 99% | [5]; [18] 98% | [5]; at 50.0 µM 99.3% | [5]; at 100.0 µM 99% | [6]; at 33.0 µM 99% | [6]; [18] 99% | [6]; at 50.0 µM 99.5% | [6]; at 100.0 µM 99% | [7]; [18] 99% | [7]; at 50.0 µM 99.6% | [8]; at 33.0 µM 99% | [8]; at 100.0 µM 99% | [9]; [18] 96% | [9]; at 50.0 µM 96.8% | [10]; at 33.0 µM 99% | [10]; [18] 98% | [10]; at 50.0 µM 99.5% | [10]; at 100.0 µM 97% | [11]; at 33.0 µM 100% | [11]; at 100.0 µM 99% | [12]; at 33.0 µM 99% | [12]; at 100.0 µM 99% | [13]; [18] 99% | [13]; at 50.0 µM 99.4% | [14]; at 3.7 µM 73% | [14]; at 11.0 µM 90% | [14]; at 33.0 µM 99% | [14]; at 100.0 µM 99%
inactive: [1]; at 1.2 µM 14% | [1]; at 3.7 µM 27% | [2]; at 1.2 µM 2% | [2]; at 3.7 µM 5% | [2]; at 11.0 µM 21% | [3]; at 1.2 µM 20% | [3]; at 3.7 µM 34% | [3]; at 11.0 µM 58% | [4]; at 1.2 µM 5% | [4]; at 3.7 µM 25% | [4]; at 11.0 µM 45% | [5]; at 1.2 µM 16% | [5]; at 3.7 µM 26% | [5]; [17] 21% | [5]; at 11.0 µM 58% | [6]; at 1.2 µM 8% | [6]; at 3.7 µM 29% | [6]; [17] 22% | [6]; at 11.0 µM 49% | [7]; [17] 30% | [8]; at 1.2 µM 15% | [8]; at 3.7 µM 38% | [8]; at 11.0 µM 54% | [9]; [17] 9% | [10]; at 1.2 µM 11% | [10]; at 3.7 µM 28% | [10]; [17] 5% | [10]; at 11.0 µM 59% | [11]; at 1.2 µM -14% | [11]; at 3.7 µM -6% | [11]; at 11.0 µM 54% | [12]; at 1.2 µM 12% | [12]; at 3.7 µM 26% | [12]; at 11.0 µM 66% | [13]; [17] 26% | [14]; at 1.2 µM 40%

S=c1[nH]nc(-c2ccc(Cl)cc2)s1
inactive: [1]; at 1.2 µM 16% | [1]; at 3.7 µM 7% | [1]; at 11.0 µM 23% | [2]; at 1.2 µM -18% | [2]; at 3.7 µM -21% | [2]; at 11.0 µM -25% | [3]; at 1.2 µM -1% | [3]; at 3.7 µM -1% | [3]; at 11.0 µM -9% | [3]; at 33.0 µM 31% | [4]; at 1.2 µM 8% | [4]; at 3.7 µM 11% | [4]; at 11.0 µM 12% | [5]; at 1.2 µM -6% | [5]; at 3.7 µM -7% | [5]; at 11.0 µM 21% | [6]; at 1.2 µM 1% | [6]; at 3.7 µM 12% | [6]; at 11.0 µM -15% | [15]; at 1.2 µM -24% | [15]; at 3.7 µM -18% | [15]; at 11.0 µM -16% | [7]; [17] -8% | [8]; at 1.2 µM 6% | [8]; at 3.7 µM 12% | [8]; at 11.0 µM -10% | [8]; at 33.0 µM 55% | [9]; [17] 52% | [10]; at 1.2 µM 23% | [10]; at 3.7 µM 24% | [10]; [17] 27% | [10]; at 11.0 µM 16% | [11]; at 1.2 µM -28% | [11]; at 3.7 µM -21% | [11]; at 11.0 µM -28% | [11]; at 33.0 µM 69% | [12]; at 1.2 µM -16% | [12]; at 3.7 µM -17% | [12]; at 11.0 µM -8% | [12]; at 33.0 µM 67% | [16]; at 1.2 µM -13% | [16]; at 3.7 µM -13% | [16]; at 11.0 µM -16% | [16]; at 33.0 µM 64% | [14]; at 1.2 µM -15% | [14]; at 3.7 µM -6% | [14]; at 11.0 µM 21%
active: [1]; at 33.0 µM 93% | [1]; at 100.0 µM 97% | [2]; at 33.0 µM 78% | [2]; at 100.0 µM 96% | [3]; at 100.0 µM 81% | [4]; at 33.0 µM 83% | [4]; at 100.0 µM 97% | [5]; [17] 73% | [5]; at 33.0 µM 90% | [5]; [18] 99% | [5]; at 50.0 µM 87.2% | [5]; at 100.0 µM 95% | [6]; [17] 72% | [6]; at 33.0 µM 71% | [6]; [18] 99% | [6]; at 50.0 µM 87.8% | [6]; at 100.0 µM 96% | [15]; at 33.0 µM 92% | [15]; at 100.0 µM 97% | [7]; [18] 97% | [8]; at 100.0 µM 95% | [9]; [18] 97% | [10]; at 33.0 µM 81% | [10]; [18] 96% | [10]; at 100.0 µM 96% | [11]; at 100.0 µM 96% | [12]; at 100.0 µM 96% | [16]; at 100.0 µM 94% | [13]; [17] 80% | [13]; [18] 99% | [13]; at 50.0 µM 86% | [14]; at 33.0 µM 92% | [14]; at 100.0 µM 96%
